# In ChEMBL document CHEMBL2218924, “A broad activity screen in support of a chemogenomic map for kinase signalling research and drug discovery” (Biochem J, 2013):
# Tests used:
# [1] = molecular target: T1, Serine/threonine-protein kinase BRSK1 (Homo sapiens) (UniProt Q8TDC3); conditions: at 1 µM
# T1 sequence (whole entry): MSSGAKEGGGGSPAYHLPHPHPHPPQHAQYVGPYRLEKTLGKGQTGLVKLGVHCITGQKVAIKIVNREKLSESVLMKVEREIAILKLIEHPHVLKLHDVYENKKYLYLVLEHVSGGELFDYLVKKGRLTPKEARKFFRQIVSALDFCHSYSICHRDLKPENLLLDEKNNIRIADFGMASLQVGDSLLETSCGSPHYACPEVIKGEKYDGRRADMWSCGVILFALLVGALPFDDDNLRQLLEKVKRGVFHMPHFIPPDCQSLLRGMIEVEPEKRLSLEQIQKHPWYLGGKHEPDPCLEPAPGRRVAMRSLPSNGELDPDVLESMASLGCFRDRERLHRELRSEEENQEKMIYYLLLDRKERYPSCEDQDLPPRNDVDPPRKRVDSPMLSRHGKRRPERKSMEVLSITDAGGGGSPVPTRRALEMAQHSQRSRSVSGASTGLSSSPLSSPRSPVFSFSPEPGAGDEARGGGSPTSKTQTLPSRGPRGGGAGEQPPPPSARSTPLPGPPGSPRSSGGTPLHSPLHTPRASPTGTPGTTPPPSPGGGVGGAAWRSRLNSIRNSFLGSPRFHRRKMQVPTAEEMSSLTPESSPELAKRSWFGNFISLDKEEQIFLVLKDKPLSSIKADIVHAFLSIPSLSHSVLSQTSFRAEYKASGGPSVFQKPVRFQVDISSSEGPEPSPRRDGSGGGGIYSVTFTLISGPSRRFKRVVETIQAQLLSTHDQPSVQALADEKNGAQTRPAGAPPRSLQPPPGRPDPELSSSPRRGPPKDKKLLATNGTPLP
# [2] = molecular target: T1, Serine/threonine-protein kinase BRSK1 (Homo sapiens); conditions: at 10 µM
# [3] = molecular target: T2, Serine/threonine-protein kinase BRSK2 (Homo sapiens) (UniProt Q8IWQ3); conditions: at 1 µM
# T2 sequence (whole entry): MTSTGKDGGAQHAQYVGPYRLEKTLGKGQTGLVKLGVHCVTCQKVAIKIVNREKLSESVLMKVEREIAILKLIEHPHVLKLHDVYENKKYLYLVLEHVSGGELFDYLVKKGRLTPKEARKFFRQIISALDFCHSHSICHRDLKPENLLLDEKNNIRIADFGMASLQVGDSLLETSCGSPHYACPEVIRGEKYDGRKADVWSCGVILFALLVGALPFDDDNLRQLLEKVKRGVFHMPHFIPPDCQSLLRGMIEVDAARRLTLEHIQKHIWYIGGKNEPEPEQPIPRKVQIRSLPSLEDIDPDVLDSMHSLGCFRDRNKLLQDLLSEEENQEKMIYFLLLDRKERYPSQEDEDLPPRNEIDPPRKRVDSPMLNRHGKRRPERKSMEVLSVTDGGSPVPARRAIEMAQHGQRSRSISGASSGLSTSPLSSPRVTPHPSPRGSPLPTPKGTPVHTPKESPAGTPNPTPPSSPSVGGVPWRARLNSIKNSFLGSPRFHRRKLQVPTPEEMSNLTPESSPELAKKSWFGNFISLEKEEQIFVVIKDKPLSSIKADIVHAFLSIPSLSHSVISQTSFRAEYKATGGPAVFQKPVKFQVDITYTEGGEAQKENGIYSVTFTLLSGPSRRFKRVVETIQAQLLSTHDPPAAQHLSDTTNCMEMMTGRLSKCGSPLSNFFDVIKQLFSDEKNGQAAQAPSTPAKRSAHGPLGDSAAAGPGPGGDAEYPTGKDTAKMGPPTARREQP
# [4] = molecular target: T2, Serine/threonine-protein kinase BRSK2 (Homo sapiens); conditions: at 10 µM
# [5] = molecular target: T3, Cyclin-dependent kinase 2/cyclin A (Homo sapiens) (UniProt P24941+P20248+P78396); conditions: at 1 µM
# [6] = molecular target: T3, Cyclin-dependent kinase 2/cyclin A (Homo sapiens); conditions: at 10 µM
# [7] = molecular target: T4, Cyclin-dependent kinase 2/cyclin E (Homo sapiens) (UniProt P24864+P24941+O96020); conditions: at 1 µM
# [8] = molecular target: T4, Cyclin-dependent kinase 2/cyclin E (Homo sapiens); conditions: at 10 µM
# [9] = molecular target: T5, Cyclin-dependent kinase 5/CDK5 activator 1 (Homo sapiens) (UniProt Q00535+Q15078); conditions: at 10 µM
# T5 sequence (Q00535 whole entry): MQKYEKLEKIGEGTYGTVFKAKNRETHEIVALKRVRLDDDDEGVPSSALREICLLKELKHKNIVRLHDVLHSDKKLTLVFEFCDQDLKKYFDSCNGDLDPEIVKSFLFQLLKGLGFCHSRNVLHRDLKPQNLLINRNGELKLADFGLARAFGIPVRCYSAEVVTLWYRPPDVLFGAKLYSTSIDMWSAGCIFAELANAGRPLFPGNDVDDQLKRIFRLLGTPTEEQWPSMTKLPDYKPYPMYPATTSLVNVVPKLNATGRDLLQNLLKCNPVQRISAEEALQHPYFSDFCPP
# T5 sequence (Q15078 99-307 partner limits assumed): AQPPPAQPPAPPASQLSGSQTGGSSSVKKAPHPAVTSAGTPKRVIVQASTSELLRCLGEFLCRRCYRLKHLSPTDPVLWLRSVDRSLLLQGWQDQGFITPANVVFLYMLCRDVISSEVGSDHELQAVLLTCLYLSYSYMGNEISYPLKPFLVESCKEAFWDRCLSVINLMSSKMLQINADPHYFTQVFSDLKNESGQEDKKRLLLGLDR
# [10] = molecular target: T5, Cyclin-dependent kinase 5/CDK5 activator 1 (Homo sapiens); conditions: at 1 µM
# [11] = molecular target: T5, Cyclin-dependent kinase 5/CDK5 activator 1 (Homo sapiens); conditions: at 10 µM; remark: listed apart in the source
# [12] = molecular target: T6, Cyclin-dependent kinase 7/ cyclin H (Homo sapiens) (UniProt P51946+P50613); conditions: at 1 µM
# [13] = molecular target: T6, Cyclin-dependent kinase 7/ cyclin H (Homo sapiens); conditions: at 10 µM
# [14] = molecular target: T7, Cyclin-dependent kinase 1/cyclin B1 (Homo sapiens) (UniProt P06493+P14635); conditions: at 1 µM
# T7 sequence (P06493 whole entry, looked up): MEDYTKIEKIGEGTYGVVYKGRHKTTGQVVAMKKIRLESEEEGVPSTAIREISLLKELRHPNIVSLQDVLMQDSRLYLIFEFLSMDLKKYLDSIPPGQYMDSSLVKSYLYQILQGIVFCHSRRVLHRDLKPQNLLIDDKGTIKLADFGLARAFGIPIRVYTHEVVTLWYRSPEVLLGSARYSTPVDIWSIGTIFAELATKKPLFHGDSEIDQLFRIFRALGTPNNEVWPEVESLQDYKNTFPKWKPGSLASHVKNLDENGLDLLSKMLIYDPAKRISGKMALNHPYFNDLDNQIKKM
# T7 sequence (P14635 whole entry, looked up): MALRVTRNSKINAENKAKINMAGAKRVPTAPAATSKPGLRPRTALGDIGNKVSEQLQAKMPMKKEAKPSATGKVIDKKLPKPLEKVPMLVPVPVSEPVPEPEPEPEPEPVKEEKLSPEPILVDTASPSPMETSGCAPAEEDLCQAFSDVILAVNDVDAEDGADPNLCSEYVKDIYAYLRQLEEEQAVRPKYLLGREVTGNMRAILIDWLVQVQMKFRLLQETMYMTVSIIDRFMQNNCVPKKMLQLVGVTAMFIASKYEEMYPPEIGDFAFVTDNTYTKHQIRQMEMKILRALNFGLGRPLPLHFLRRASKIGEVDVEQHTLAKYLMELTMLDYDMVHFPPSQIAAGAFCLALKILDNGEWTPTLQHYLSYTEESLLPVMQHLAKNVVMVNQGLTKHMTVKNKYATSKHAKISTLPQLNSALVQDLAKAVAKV
# [15] = molecular target: T7, Cyclin-dependent kinase 1/cyclin B1 (Homo sapiens); conditions: at 10 µM
# [16] = molecular target: T8, CDK3/cyclin E (Homo sapiens) (UniProt P24864+O96020+Q00526); conditions: at 1 µM
# T8 sequence (O96020 whole entry, looked up): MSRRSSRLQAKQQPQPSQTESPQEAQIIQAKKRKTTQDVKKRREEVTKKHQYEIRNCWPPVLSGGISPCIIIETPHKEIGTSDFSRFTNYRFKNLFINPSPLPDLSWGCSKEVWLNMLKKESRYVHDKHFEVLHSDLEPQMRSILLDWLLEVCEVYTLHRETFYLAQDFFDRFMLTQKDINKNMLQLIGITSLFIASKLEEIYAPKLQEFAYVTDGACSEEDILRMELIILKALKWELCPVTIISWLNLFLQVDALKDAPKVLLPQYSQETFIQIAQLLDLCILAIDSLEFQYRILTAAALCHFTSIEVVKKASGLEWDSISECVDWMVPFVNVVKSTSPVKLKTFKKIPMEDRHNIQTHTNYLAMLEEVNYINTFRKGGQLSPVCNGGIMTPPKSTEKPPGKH
# T8 sequence (P24864 whole entry, looked up): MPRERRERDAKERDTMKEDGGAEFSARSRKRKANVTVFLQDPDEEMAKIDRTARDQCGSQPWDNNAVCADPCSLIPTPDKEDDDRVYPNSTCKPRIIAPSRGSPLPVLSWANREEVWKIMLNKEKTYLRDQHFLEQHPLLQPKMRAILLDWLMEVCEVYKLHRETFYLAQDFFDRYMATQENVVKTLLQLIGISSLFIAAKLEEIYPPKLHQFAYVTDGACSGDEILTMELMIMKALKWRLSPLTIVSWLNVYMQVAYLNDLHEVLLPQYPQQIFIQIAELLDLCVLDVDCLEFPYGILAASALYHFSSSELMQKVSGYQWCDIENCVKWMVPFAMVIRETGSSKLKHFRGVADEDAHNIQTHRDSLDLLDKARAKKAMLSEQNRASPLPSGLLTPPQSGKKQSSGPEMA
# T8 sequence (Q00526 whole entry, looked up): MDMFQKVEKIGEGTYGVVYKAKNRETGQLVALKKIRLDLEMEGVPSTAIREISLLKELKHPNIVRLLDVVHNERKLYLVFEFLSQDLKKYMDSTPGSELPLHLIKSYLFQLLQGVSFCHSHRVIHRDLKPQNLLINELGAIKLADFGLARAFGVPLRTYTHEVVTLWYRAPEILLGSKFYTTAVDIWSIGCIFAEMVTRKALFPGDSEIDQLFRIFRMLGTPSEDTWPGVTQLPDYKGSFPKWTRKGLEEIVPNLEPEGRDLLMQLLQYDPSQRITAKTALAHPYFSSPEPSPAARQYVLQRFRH
# [17] = molecular target: T8, CDK3/cyclin E (Homo sapiens); conditions: at 10 µM
# [18] = molecular target: T5, Cyclin-dependent kinase 5/CDK5 activator 1 (Homo sapiens); conditions: at 1 µM; remark: listed apart in the source
# [19] = molecular target: T9, CDK6/cyclin D3 (Homo sapiens) (UniProt P30281+Q00534); conditions: at 1 µM
# [20] = molecular target: T9, CDK6/cyclin D3 (Homo sapiens); conditions: at 10 µM
SMILES,residual activity [1] [%],residual activity [2] [%],residual activity [3] [%],residual activity [4] [%],residual activity [5] [%],residual activity [6] [%],residual activity [7] [%],residual activity [8] [%],residual activity [9] [%],residual activity [10] [%],residual activity [11] [%],residual activity [12] [%],residual activity [13] [%],residual activity [14] [%],residual activity [15] [%],residual activity [16] [%],residual activity [17] [%],residual activity [18] [%],residual activity [19] [%],residual activity [20] [%]
NC(=O)c1ccc(-c2nc(-c3ccc4c(c3)OCCO4)c(-c3ccccn3)[nH]2)cc1,99,77,119,97,96,85,92,87,84,96,80,92,81,,,,,,,
O=C1NC(=O)c2c1c1c3ccccc3[nH]c1n1cncc21,32,25,23,17,64,61,58,35,30,52,30,87,69,83,53,48,27,49,62,28
O=C1NC(=O)C(c2c[nH]c3ccccc23)=C1c1c[nH]c2ccccc12,27,35,73,35,97,19,79,30,28,76,42,76,32,,39,,29,74,,
O=c1cc(N2CCOCC2)oc2c1ccc1ccccc12,91,96,102,108,,87,95,97,67,100,81,86,88,106,91,102,79,80,100,89
CC(C)(C)c1nc2c3ccc(F)cc3c3c(=O)[nH]ccc3c2[nH]1,32,7,13,4,,,,,,,,69,,,,,54,,71,50
Cn1c2ccccc2c2c3c(c4c5ccccc5n(CCC#N)c4c21)CNC3=O,6,6,7,6,22,17,7,12,4,3,6,74,79,20,18,,,5,48,38
CN(C)S(=O)(=O)c1ccc2c(c1)/C(=C/c1cc3c([nH]1)CCCC3)C(=O)N2,97,75,40,50,87,77,96,97,98,90,87,25,16,88,95,87,83,90,96,87
O=S(=O)(c1cccc2cnccc12)N1CCCNCC1,,84,,80,,,,,,,,,,,,,,,,
CCCCc1c(-c2ccc(O)cc2)[nH]c2nccnc12,88,88,,,,,20,16,,,,78,51,29,18,29,6,,89,33
N#Cc1c(NC(=O)c2cccc3ccccc23)sc2c1CCCC2,,,,90,96,90,96,94,,,,,,,,,,,,90
NCCNc1ncc(C(N)=O)c(Nc2cccc(C(F)(F)F)c2)n1,,,,,131,65,,47,25,70,33,78,49,,43,,,77,,
NC(=O)c1cccc(-c2cc(Nc3ccc(OC(F)(F)F)cc3)ncn2)c1,,,,,139,94,,,65,,,,91,,,,,93,,
COc1cc2ncnc(Nc3cccc(Cl)c3)c2cc1OC,14,17,,,138,,109,105,107,,,,,,,105,,113,,100
Fc1ccc(-c2nc3n(c2-c2ccncc2)CCS3)cc1,99,100,,,83,89,,94,,,,,,100,95,,,,124,
CCOC(=O)c1c(C)[nH]c(/C=C2\C(=O)Nc3ccccc32)c1C,,,,,140,100,99,95,,,,,,,,100,90,,93,95
CN([C@@H](Cc1ccc(OS(=O)(=O)c2cccc3cnccc23)cc1)C(=O)N1CCN(c2ccccc2)CC1)S(=O)(=O)c1cccc2cnccc12,,74,,79,,98,,,,,,,,,,,,,,
c1ccc(-c2cnc(Nc3ccc(OCCN4CCCC4)cc3)s2)cc1,46,42,,,147,70,,,17,71,25,70,39,113,62,81,43,64,38,6
CC(C)[C@H](CO)Nc1nc(Nc2cc(N)cc(Cl)c2)c2ncn(C(C)C)c2n1,91,75,,,,,,,,20,2,43,6,,,,,,,
